MITF primary – blocks human microphthalmia-associated transcription factor | O75030 | AID 1259374 | 650,000 tested, 0.91% active | AlphaScreen MITF homodimerization, bead proximity signal | inhibition, % at 2.6 µM; in the data active means inhibition above about 50%
Target sequence (O75030 whole entry, looked up): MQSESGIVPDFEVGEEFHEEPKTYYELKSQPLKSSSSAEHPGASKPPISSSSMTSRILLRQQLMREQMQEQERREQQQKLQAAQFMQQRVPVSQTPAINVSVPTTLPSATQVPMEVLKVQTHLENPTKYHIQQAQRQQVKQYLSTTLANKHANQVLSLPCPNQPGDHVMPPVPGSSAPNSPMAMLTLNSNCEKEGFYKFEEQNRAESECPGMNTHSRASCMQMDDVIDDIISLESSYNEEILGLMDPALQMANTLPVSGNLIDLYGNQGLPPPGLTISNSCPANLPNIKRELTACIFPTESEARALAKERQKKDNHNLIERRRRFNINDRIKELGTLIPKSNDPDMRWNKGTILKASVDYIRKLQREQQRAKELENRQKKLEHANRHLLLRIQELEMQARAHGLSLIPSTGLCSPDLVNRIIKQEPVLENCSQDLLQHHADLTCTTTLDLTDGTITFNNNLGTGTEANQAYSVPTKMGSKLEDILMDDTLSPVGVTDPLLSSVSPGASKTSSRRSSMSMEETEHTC
TEAD-YAP inh – TEAD-YAP interaction inhibition. HEK-TIYL cells, TEAD-Gal4/YAP UAS-luciferase luminescence. inhibition, % at 9.12 µM. 640,000 tested, 1.4% active. AID 1259422; in the data active means inhibition above about 32%
FBW7 activator – activators of human E3 ligase FBW7; Q969H0; AlphaScreen FBW7–phospho-cyclin E peptide binding, activator screen; normalized activity (activation), % at 26.1 µM; 650,000 tested, 0.13% active; AID 1259310; in the data active means normalized activity above about 1.9%;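 further: purified mutant Fbw7 with reduced substrate affinity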
GPR151 ag – activates the human receptor GPR151; activation, % at 11.2 µM; Q8TDV0; 650,000 tested, 1% active; PathHunter beta-arrestin GPR151 cells, luminescence; AID 1508602; in the data active means activation above about 4.9%
MITF confirm – human MITF inhibition, confirmation; AID 1259372; shares compounds with MITF primary; inhibition, % at 2.6 µM; AlphaScreen MITF homodimerization, biotin/His-MITF beads; 4,700 tested, 16% active;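 active means inhibition above a cutoff derived from the DMSO control wells, cut at about 28% in these data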;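 further: inhibitors lower the bead chemiluminescence by keeping MITF from dimerizing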
AlphaScreen DR – counter-screen: compounds optically interfering with AlphaScreen; AID 1259373; 480 tested, 6% active; IC50, µM; AlphaScreen optical interference counterscreen, cell-free; shares compounds with MITF primary; call rule not given here
AlphaScreen intf2 – optically interferes with AlphaScreen signal; LysRS AlphaScreen counterscreen, signal interference, triplicate; shares compounds with MITF primary; inhibition, % at 2.6 µM; 4,700 tested, 7.6% active;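 active means inhibition above a cutoff derived from the DMSO control wells, cut at about 30% in these data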
A number is an active result; i = inactive; nt = not tested or not shown. Shown are actives, neighbours in structure and some others; about 3.5% of the full set was active somewhere.

SMILES	MITF primary	TEAD-YAP inh	FBW7 activator	GPR151 ag	MITF confirm	AlphaScreen intf2	others
Cc1ccc(NC(=O)C(F)(F)F)cc1[N+](=O)[O-]	i	i	i	i	nt	nt
Cn1c2ccccc2c2nnc(SCC(=O)c3ccc(Br)cc3)nc21	i	i	i	i	nt	nt
Cc1ccc(NC(=O)CN(Cc2ccccc2)S(=O)(=O)c2ccc(Br)cc2)cc1C	59	i	i	i	i	i
O=C(O)CN1CC2([N+](=O)[O-])C=CCC([N+](=O)[O-])(C1)C2 (stereo unspecified)	55.0	i	i	i	i	i
COCCNC(=O)NC1(C(F)(F)F)Oc2cc(Cl)c(Cl)cc2O1	i	i	i	i	nt	nt
CSc1ccc(C2C(C#N)=C(N)N(c3ncn[nH]3)C3=C2C(=O)CC(C)(C)C3)cc1 (stereo unspecified)	i	i	i	i	nt	nt
CCN(CC)CCCNC(C)C(=O)Nc1cc(C)on1 (stereo unspecified)	80	i	i	i	i	i
O=C(COC(=O)c1cc(-c2ccco2)nc2ccccc12)NC1CC1	51	i	i	i	40	i	AlphaScreen DR=i
COc1ccc(N2CCN(S(=O)(=O)c3cnc[nH]3)CC2)cc1	i	i	i	i	nt	nt
Cc1c(NC(=O)c2ccc(OCc3ccccc3Cl)cc2)c(=O)n(-c2ccccc2)n1C	i	i	i	i	nt	nt
C=CCOc1ccccc1CNC1CCN(Cc2ccccc2)CC1	52.7	i	i	i	i	i
O=C(N/N=C/c1ccccn1)c1cc(-c2cccc([N+](=O)[O-])c2)n[nH]1	i	i	i	i	nt	nt
O=C(O)c1ccc(CNCc2ccc(Cl)cc2)cc1	i	i	i	i	nt	nt
COc1cc(/C=C/C(=O)OCC(=O)Nc2ccc([N+](=O)[O-])cc2C#N)ccc1O	72	i	i	i	i	i
O=C1NC(=O)/C(=C\c2ccc(O)cc2O)S1	83	i	i	i	81	i	AlphaScreen DR=i
CCN(CC)c1nc(NCCOc2ccccc2)nc(Nc2cccc(N(C)C)c2)n1	61	i	i	i	i	i
Brc1ccc(CN2CCN(Cc3ccco3)CC2)cc1	86	i	i	i	i	i
Cc1cnc(N2CCN(c3ccccn3)CC2)nc1Nc1ccccc1	i	i	i	i	nt	nt
CCOc1ccc(CN2CCN(S(C)(=O)=O)CC2)cc1	66	i	i	i	i	i
CC1CCN(S(=O)(=O)c2cccc(C(=O)Nc3ccccc3C(=O)Nc3ccccc3)c2)CC1	i	i	i	i	nt	nt
Cc1cccc(C(=O)N2CCCC(C(=O)Nc3cccc(-c4ccc(F)cc4)c3)C2)n1 (stereo unspecified)	i	i	i	i	nt	nt
Cn1cccc1CN1CCN(Cc2ccncc2)CC1	64	i	i	i	i	i
Cc1ccc(C(=O)COC(=O)C(C(C)C)N2C(=O)C3C4C=CC(C4)C3C2=O)cc1[N+](=O)[O-] (stereo unspecified)	82	i	i	i	i	i
CN1CCN(C(=O)c2ccc(-c3nc(Nc4ccccc4)c4ncn(C5CCCCC5)c4n3)cc2)CC1	75	i	i	i	41	i	AlphaScreen DR=i
CC(C)N(C(=O)COC(=O)c1cc(-c2ccco2)nc2ccccc12)C(C)C	54	i	i	i	45	i	AlphaScreen DR=i
SMILES	MITF primary	TEAD-YAP inh	FBW7 activator	GPR151 ag	MITF confirm	AlphaScreen intf2	others
CC1=NN(c2ccccc2)C(=O)C1C(c1ccc([N+](=O)[O-])cc1)C(C#N)C#N (stereo unspecified)	i	i	i	i	nt	nt
COCc1cc(C)nc(NNC(=S)Nc2ccccc2)c1C#N	i	i	i	i	nt	nt
O=C1N[C@@H](Cc2ccccc2)C(=O)N2CCN(C(=O)NCc3ccccc3)C[C@H]12	77.0	i	i	i	73.7	i	AlphaScreen DR=i
COc1ccccc1CN1CCN(C2CCCCC2)CC1	70	i	i	i	i	i
FC(F)(F)c1ccc(NC2CCCCC2)nc1	i	i	i	i	nt	nt
O=C(NCCS(=O)(=O)N1CCN(CCc2ccccc2)CC1)c1ccc(Cl)cc1	i	i	i	i	nt	nt
COc1ccc(NC(=O)COc2ccc(S(=O)(=O)NC(C)C)cc2Cl)cc1OC	i	i	i	i	nt	nt
CS(=O)(=O)N(CC(=O)N1CCN(Cc2ccc3c(c2)OCO3)CC1)c1ccc(F)cc1	74.9	i	i	i	i	i
O=C1C(=O)N(CCOCCO)C(c2cccs2)/C1=C(\O)c1ccc(F)cc1 (stereo unspecified)	54.9	i	i	i	i	i
O=C(O)C1=NN(c2ccccn2)C(=O)CC1	76.9	i	i	i	i	100.3
COc1ccc(CN2C[C@@H]3C[C@@H](c4ccc(-n5cccn5)cc4)N4CCC[C@@]34C2=O)cc1	i	i	i	i	nt	nt
O=C(Cn1cnnn1)N1CCOc2ccc(CN3CCc4ccccc4C3)cc2C1	i	i	i	i	nt	nt
Cc1nc2nc(SCc3cc(=O)n4cc(Br)ccc4n3)nn2c(C)c1Cc1cccc(Cl)c1	i	i	i	i	nt	nt
Cn1cccc1C(CNC(=O)c1ccc(Cl)c(Cl)c1)N1CCOCC1 (stereo unspecified)	i	i	i	i	nt	nt
COCCN1CCCc2ccc(NC(=O)c3ccc(C)cc3)cc21	53.9	i	i	i	i	i
CCC1CN(Cc2cccc(OC)c2O)Cc2cc(OC)ccc2O1 (stereo unspecified)	i	i	i	i	nt	nt
O=C(Nc1ccc(-c2cn[nH]c2)c(C(F)(F)F)c1)C1COc2ccccc2O1 (stereo unspecified)	61.3	i	i	i	36.9	i	AlphaScreen DR=i
COc1ccc(NC(=O)c2ccc(N3C(=O)c4cccc([N+](=O)[O-])c4C3=O)cc2)cc1	i	i	i	i	nt	nt
c1ccc(CN2CCN(Cc3cccc4ccccc34)CC2)nc1	64	i	i	i	i	i
COc1ccc(-n2c(CN3CCSCC3)n[nH]c2=S)cc1	71	i	i	i	i	i
O=C(Cc1ccccc1)N/N=C/c1cccc2ccccc12	i	i	i	i	nt	nt
CCOC(=O)c1cc(-c2ccccc2)n(CCCN2CCOCC2)c1C	i	i	i	i	nt	nt
CC(=O)Nc1ccc(Nc2nc(Nc3ccc(N4CCOCC4)cc3)nc3c2ncn3-c2ccccc2)cc1	i	i	i	i	nt	nt
CCOC(=O)Cn1c(C(C)N2CCOCC2)nc2ccccc2c1=O (stereo unspecified)	i	i	i	i	nt	nt
COc1cccc2c1C(=O)c1c(O)c3c(c(O)c1C2=O)C[C@@](O)(C(C)=O)C[C@@H]3OC1CC(N)C(O)C(C)O1 (stereo partly specified)	i	nt	i	i	nt	nt
SMILES	MITF primary	TEAD-YAP inh	FBW7 activator	GPR151 ag	MITF confirm	AlphaScreen intf2	others
CCOC(=O)c1ccc(S(=O)(=O)NCCN2CCOCC2)cc1	54	i	i	i	i	i
O=C(O)c1cccc(NS(=O)(=O)c2cccc(C(=O)Nc3ccccc3)c2)c1	51	i	i	i	i	i
CCOc1cc(CN2CCN(Cc3ccc(CC)cc3)CC2)ccc1OC	59	i	i	i	i	i
CC(C)CNC(=O)c1cc(Cc2ccc(F)cc2)no1	i	i	i	i	nt	nt
CCS(=O)(=O)N1CCN(CC(=O)NC2CCCCC2)CC1	54.5	i	i	i	i	i
O=C(O)c1nn2c(C(F)(F)F)cc(-c3ccc(Br)cc3)nc2c1Br	i	i	i	i	nt	nt
CSCCOC(=O)C1=C(C)NC(=O)NC1c1cccc2ccccc12 (stereo unspecified)	i	i	i	i	nt	nt

Screening data: PubChem, The Scripps Research Institute Molecular Screening Center
